Here are results for 42 sequences from article PMC7819943, “Rice protein-binding microarrays: a tool to detect cis-acting elements near promoter regions in rice”.

Over roughly 68,000 sequences, “fluorescence intensity (a.u.)” has its median near 9,100; the highest 2% begin near 16,000. What follows is part of a selection rich in the highest values, with near analogues and random picks from the rest.

OsWRKY34, sequence (Q0JBA9 entry or part of it): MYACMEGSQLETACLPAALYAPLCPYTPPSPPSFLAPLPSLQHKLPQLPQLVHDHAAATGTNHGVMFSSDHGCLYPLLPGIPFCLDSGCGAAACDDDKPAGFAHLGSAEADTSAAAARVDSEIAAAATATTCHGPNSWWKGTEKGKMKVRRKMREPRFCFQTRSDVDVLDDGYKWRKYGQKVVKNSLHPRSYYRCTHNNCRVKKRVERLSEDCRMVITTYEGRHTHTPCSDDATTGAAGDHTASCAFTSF

This assay has as its target OsWRKY34 (Oryza sativa, UniProt Q0JBA9 1-250). Briefly: protein-binding microarray (RPBM); PBS, 2% BSA, 51.3 ng/ul salmon testes DNA, 50 uM zinc acetate, 200 nM TF, 25 C, 1 h; high values mean tight binding. The settings on record: protein: recombinant; tags: N-terminal polyhistidine and DsRed monomer fusion (pET32a); label: CyDye5-dUTP incorporated in the synthesized complementary strand; 3' TTTTT single-stranded linker to array surface; dsDNA, one strand shown. An outline of the steps: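 For the binding signal, per-feature fluorescence intensity was read in arbitrary units on an Axon 4000B scanner. Before scanning, a 2% BSA-blocked custom Agilent array made double-stranded with Cy5-dUTP was washed after 1 h at 25 °C with 200 nM protein and 50 µM zinc acetate. The proteins were Ni–NTA-purified transcription factors with N-terminal polyhistidine and DsRed fusions, expressed in E. coli BL21-CodonPlus.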
As for “AGCGATGGTGGTGGTGGTGGTGGTGGTGGCTGGGTTGCTTCGGAGTCACCTAGTGCAG”, the binding signal was 28200 fluorescence intensity (a.u.).

In the case of “GATCCGCGGCGCGGGTGGGGTTGTGGGGCGGGCGGAGATGCGGAGTCACCTAGTGCAG”, the binding signal is 19200 fluorescence intensity (a.u.).

As to “GCGGGCAGTGGGCGCGAGATCTCATCCGAGTGGGTGGGCGCGGAGTCACCTAGTGCAG”, the binding signal is 8060 fluorescence intensity (a.u.).

With “CCGCGGGTGGGGAGATTTGACCGGCGTTGACTCCGGGATGCGGAGTCACCTAGTGCAG”, the binding signal was 14300 fluorescence intensity (a.u.). With “CTTCTCCTCTAGTCTGTGGTTGGCTGGCGATGGTGGCTTGCGGAGTCACCTAGTGCAG”, the binding signal is 8820 fluorescence intensity (a.u.). Consider “CAGCCATCGCCTCCCCGACTCCCGTCGTTGTCCACCCCGTCGGAGTCACCTAGTGCAG”, for which the binding signal was 8260 fluorescence intensity (a.u.). Then “TGTTCTGCCAGCCAATCCAGATCGCCCTCGTATGCACGCTCGGAGTCACCTAGTGCAG”, with 8890 fluorescence intensity (a.u.); and “TGAACTCCTAATACTGTCCTACCACTTCTACATGTCTTCTCGGAGTCACCTAGTGCAG”, with 11300 fluorescence intensity (a.u.); and “GCCTGCGCCGATCCCCATCCATTCCGCGAGCGAGCGAGTGCGGAGTCACCTAGTGCAG”, with 8160 fluorescence intensity (a.u.).

Turning to “AACAGCTCTCGATCTGATCGTCCCCACACCGCACGCTGACCGGAGTCACCTAGTGCAG”, the binding signal is 9930 fluorescence intensity (a.u.).

For the sequence “CCTCGCCGAAGCCTCTCTACCTCTGTGTGTCTCTCTCTCCCGGAGTCACCTAGTGCAG”, the binding signal is 8120 fluorescence intensity (a.u.). Then “AAACTTCCCCGCGTACGATGACGCCAATACACATACATATCGGAGTCACCTAGTGCAG”, with 10700 fluorescence intensity (a.u.); and “GAGTGTATTTCATCTCAAGTTAGCATGCGAGTTTTTTTTACGGAGTCACCTAGTGCAG”, with 8210 fluorescence intensity (a.u.); and “TATCGTGCTTCCATGTGCACAGATCGATCAAACTCGCATGCGGAGTCACCTAGTGCAG”, with 9270 fluorescence intensity (a.u.).

Regarding “GTGTATTTATGGTTTTTTTTTCAACGTTTGACCATCCGTTCGGAGTCACCTAGTGCAG”, the binding signal was 12300 fluorescence intensity (a.u.).

Turning to “GGTATAGTTTTATACTGTTTATATCCAACGTTTGACCGTTCGGAGTCACCTAGTGCAG”, the binding signal was 10200 fluorescence intensity (a.u.).

“ATACATGACGCCGTTGATTTTTTAATCAACGTTTGACCATCGGAGTCACCTAGTGCAG”: the binding signal is 8210 fluorescence intensity (a.u.). Then “TGTATGATGCTGTTGACTTTTTATCCAACGTTTGACCATCCGGAGTCACCTAGTGCAG”, with 21200 fluorescence intensity (a.u.); and “ATGTATGACGCTGTTGACTTTGTAACCAATATTTGACCATCGGAGTCACCTAGTGCAG”, with 13400 fluorescence intensity (a.u.); and “GTGTATGATGCCGTTGACTTTTTATCCAACGTTTGACCATCGGAGTCACCTAGTGCAG”, with 38800 fluorescence intensity (a.u.). The figure for “TGGTGGAGAAGCTAATGAAGAGGGTGTTTTGTTGACTATGCGGAGTCACCTAGTGCAG” is 8500 fluorescence intensity (a.u.); for “GTTACATTCTTGTTCAGTCCTCACTACTCATCCCTACAATCGGAGTCACCTAGTGCAG” it is 11500 fluorescence intensity (a.u.); for “CCCACTATCATCCGTCATCCGTGCAACGCACGGGCATTATCGGAGTCACCTAGTGCAG” it is 9340 fluorescence intensity (a.u.).

As to “GTCTCACCGGAGCTCCGCCGCCGCCGCCGCCGTTTTCTCCCGGAGTCACCTAGTGCAG”, the binding signal is 25700 fluorescence intensity (a.u.).

For the sequence “CGTTTTTTAATAGATGACGCCATTGACTTTTTCTCACATACGGAGTCACCTAGTGCAG”, the binding signal is 11000 fluorescence intensity (a.u.). Take “CTCCGTTTTTTAATAGATGACACCGTTGACTTTTTCTCACCGGAGTCACCTAGTGCAG”: the binding signal was 30600 fluorescence intensity (a.u.). Then “GCCGCGGCGGAGCTCCCGTTTCCGTTGCCGTCTCCGGCGCCGGAGTCACCTAGTGCAG”, with 11000 fluorescence intensity (a.u.); and “CTCCGTTTTTTAATAGATGACGCCGTTGACTTTTTCTCACCGGAGTCACCTAGTGCAG”, with 27800 fluorescence intensity (a.u.). Then “TCCGTTTTTTAATAGATGACGCCGTTGACTTTTTCTCACACGGAGTCACCTAGTGCAG”, with 31700 fluorescence intensity (a.u.). For the sequence “CTCCCGCCGTCTCCGTCACCGTCTACCGTTTGCTCCAGTGCGGAGTCACCTAGTGCAG”, the binding signal was 9530 fluorescence intensity (a.u.). Then “ATAGCACCTCGAAACACCAAACTATTGCTATTAACATTTTCGGAGTCACCTAGTGCAG”, with 9650 fluorescence intensity (a.u.); and “CTCATAATAGATTTACTTTTAATGCCGTTGTTTTGTTTTACGGAGTCACCTAGTGCAG”, with 9090 fluorescence intensity (a.u.); and “AATGATTACAACCTACCTCTTCTCAGCGGGGTGTCCATTACGGAGTCACCTAGTGCAG”, with 8260 fluorescence intensity (a.u.). The figure for “ATTTTATTGTTGCGGTTGCCAATCAACAACGACGTCATTTCGGAGTCACCTAGTGCAG” is 9550 fluorescence intensity (a.u.); for “TATTGTTTAGTTGGGAAAAAAATTTGGGGTTGGTTGTCACCGGAGTCACCTAGTGCAG” it is 10400 fluorescence intensity (a.u.). The figure for “GATTTTTAGTGAATATAATGAAATTTCACAGGGGAGGGGCCGGAGTCACCTAGTGCAG” is 13400 fluorescence intensity (a.u.); for “GTGGGGATTGGGTAGGAGAAGGAGTGGGGAATTAGGTTAGCGGAGTCACCTAGTGCAG” it is 12200 fluorescence intensity (a.u.). Turning to “TATCACGATATTCTACCTCGCTCTCATGGGCTAGATCACCCGGAGTCACCTAGTGCAG”, the binding signal is 9500 fluorescence intensity (a.u.). Then “CGAACGGTTTAACATATTTAAAAAAGTCAACGGCGTCAAACGGAGTCACCTAGTGCAG”, with 8310 fluorescence intensity (a.u.). On to “TACGCGTTATTTGTTTTTCGCAGCGTTTCCTTTTTTTTTTCGGAGTCACCTAGTGCAG”, for which the binding signal is 9540 fluorescence intensity (a.u.).

As for “ATCCGCAGACCAAGTCAACACTGCTACGTGAACACCACATCGGAGTCACCTAGTGCAG”, the binding signal is 9850 fluorescence intensity (a.u.). The figure for “AGCCTACCAGCTGCACCGCAAATGCCGTGTACTGCTTTCTCGGAGTCACCTAGTGCAG” is 8340 fluorescence intensity (a.u.).
